Assay results reported in the supplement of paper PMC6992640.

What was measured:
Test in all cases: cell viability of combination (% of vehicle); higher = less cytotoxic
Conditions in all cases: 1 µM; 72 h; partner dose: 10 nM
HCI01 [1] = tested on: HCI01 (cells of a triple-negative basal-like breast cancer xenograft)
Method: (§1)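 PDX cells were treated for 72 h with each drug at 1 µM plus carfilzomib (10 nM; 100 nM for WHIM2). Luciferase viability is expressed as percent of vehicle.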

UCD52 [2] = tested on: UCD52 (cells of a triple-negative basal-like breast cancer xenograft)
Method: as §1

WHIM30 = tested on: WHIM30 (cells of a triple-negative basal-like breast cancer xenograft)
Method: as §1

HCI01 [3] = tested on: HCI01; remark: listed apart in the source
Method: (§2)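 PDX cells were treated for 72 h with each drug at 1 µM plus afatinib (10 nM; 1 µM for WHIM30). Luciferase viability is expressed as percent of vehicle.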

UCD52 [4] = tested on: UCD52; remark: listed apart in the source
Method: as §2

WHIM2 = tested on: WHIM2 (cells of a triple-negative basal-like breast cancer xenograft)
Method: as §2

Compound: Cc1cc(-n2c(=O)[nH]c(=O)n(C)c2=O)ccc1Oc1ccc(SC(F)(F)F)cc1 [Toltrazuril] + CC(C)C[C@H](NC(=O)[C@H](CCc1ccccc1)NC(=O)CN1CCOCC1)C(=O)N[C@@H](Cc1ccccc1)C(=O)N[C@@H](CC(C)C)C(=O)[C@@]1(C)CO1 [Carfilzomib]
- cell viability of combination (HCI01 [1]): 76.4
- cell viability of combination (UCD52 [2]): 61
- cell viability of combination (WHIM30): 19.3

Compound: CCC(NC(=O)C(C)NC)C(=O)N1CC(O)CC1Cc1c(-c2[nH]c3cc(F)ccc3c2CC2CC(O)CN2C(=O)C(CC)NC(=O)C(C)NC)[nH]c2cc(F)ccc12 (centres undefined) + CN(C)C/C=C/C(=O)Nc1cc2c(Nc3ccc(F)c(Cl)c3)ncnc2cc1O[C@H]1CCOC1 [Afatinib]
- cell viability of combination (HCI01 [3]): 42.3
- cell viability of combination (UCD52 [4]): 53.5
- cell viability of combination (WHIM2): 19.1

Compound: O=C(O)CO.[NH2-].[NH2-].[Pt+2] [Nedaplatin] + CN(C)C/C=C/C(=O)Nc1cc2c(Nc3ccc(F)c(Cl)c3)ncnc2cc1O[C@H]1CCOC1 [Afatinib]
- cell viability of combination (HCI01 [3]): 49.9
- cell viability of combination (UCD52 [4]): 82.6
- cell viability of combination (WHIM2): 48.5

Compound: Cl.Cl.O=C1c2c(O)ccc(O)c2C(=O)c2c(NCCNCCO)ccc(NCCNCCO)c21 [Mitoxantrone HCl] + CC(C)C[C@H](NC(=O)[C@H](CCc1ccccc1)NC(=O)CN1CCOCC1)C(=O)N[C@@H](Cc1ccccc1)C(=O)N[C@@H](CC(C)C)C(=O)[C@@]1(C)CO1 [Carfilzomib]
- cell viability of combination (HCI01 [1]): 74.1
- cell viability of combination (UCD52 [2]): 30
- cell viability of combination (WHIM30): 5.21

Compound: COC(=O)C1=C(C)NC(C)=C(C(=O)OCCN(C)Cc2ccccc2)C1c1cccc([N+](=O)[O-])c1.Cl (centres undefined) [Nicardipine HCl] + CC(C)C[C@H](NC(=O)[C@H](CCc1ccccc1)NC(=O)CN1CCOCC1)C(=O)N[C@@H](Cc1ccccc1)C(=O)N[C@@H](CC(C)C)C(=O)[C@@]1(C)CO1 [Carfilzomib]
- cell viability of combination (HCI01 [1]): 115
- cell viability of combination (UCD52 [2]): 52
- cell viability of combination (WHIM30): 13.8

Compound: O=C(O)c1cc(O)c(O)c(O)c1 [Gallic acid] + CC(C)C[C@H](NC(=O)[C@H](CCc1ccccc1)NC(=O)CN1CCOCC1)C(=O)N[C@@H](Cc1ccccc1)C(=O)N[C@@H](CC(C)C)C(=O)[C@@]1(C)CO1 [Carfilzomib]
- cell viability of combination (HCI01 [1]): 74.5
- cell viability of combination (UCD52 [2]): 60.9
- cell viability of combination (WHIM30): 16.3

Compound: CC[C@H](C)[C@H]1O[C@]2(CC[C@@H]1C)C[C@@H]1C[C@@H](C/C=C(\C)[C@@H](O[C@H]3C[C@H](OC)[C@@H](O[C@H]4C[C@H](OC)[C@@H](O)[C@H](C)O4)[C@H](C)O3)[C@@H](C)/C=C/C=C3\CO[C@@H]4[C@H](O)C(C)=C[C@@H](C(=O)O1)[C@]34O)O2 [Ivermectin] + CN(C)C/C=C/C(=O)Nc1cc2c(Nc3ccc(F)c(Cl)c3)ncnc2cc1O[C@H]1CCOC1 [Afatinib]
- cell viability of combination (HCI01 [3]): 46
- cell viability of combination (UCD52 [4]): 45.8
- cell viability of combination (WHIM2): 44.5

Compound: CCCCc1oc2ccc(NS(C)(=O)=O)cc2c1C(=O)c1ccc(OCCCN(CCCC)CCCC)cc1.Cl [Dronedarone HCl] + CC(C)C[C@H](NC(=O)[C@H](CCc1ccccc1)NC(=O)CN1CCOCC1)C(=O)N[C@@H](Cc1ccccc1)C(=O)N[C@@H](CC(C)C)C(=O)[C@@]1(C)CO1 [Carfilzomib]
- cell viability of combination (HCI01 [1]): 92.3
- cell viability of combination (UCD52 [2]): 59.9
- cell viability of combination (WHIM30): 12.7

Compound: CNC(=O)c1cc(Oc2ccc(NC(=O)Nc3ccc(Cl)c(C(F)(F)F)c3)c(F)c2)ccn1 [Regorafenib] + CC(C)C[C@H](NC(=O)[C@H](CCc1ccccc1)NC(=O)CN1CCOCC1)C(=O)N[C@@H](Cc1ccccc1)C(=O)N[C@@H](CC(C)C)C(=O)[C@@]1(C)CO1 [Carfilzomib]
- cell viability of combination (HCI01 [1]): 74.6
- cell viability of combination (UCD52 [2]): 58.6
- cell viability of combination (WHIM30): 22.4

Compound: CC1(COc2ccc3c(c2)ncn3-c2ccc3cccc(N4CCC(N)CC4)c3n2)COC1 + CN(C)C/C=C/C(=O)Nc1cc2c(Nc3ccc(F)c(Cl)c3)ncnc2cc1O[C@H]1CCOC1 [Afatinib]
- cell viability of combination (HCI01 [3]): 56.3

Compound: CC(C)COc1ccc(CNC(=O)N(Cc2ccc(F)cc2)C2CCN(C)CC2)cc1 [Pimavanserin] + CN(C)C/C=C/C(=O)Nc1cc2c(Nc3ccc(F)c(Cl)c3)ncnc2cc1O[C@H]1CCOC1 [Afatinib]
- cell viability of combination (HCI01 [3]): 52.8
- cell viability of combination (UCD52 [4]): 65.2
- cell viability of combination (WHIM2): 50.8

Compound: CC(C)CC(NC(=O)C(NC(=O)c1cccc(-c2ccccc2)n1)C(C)O)B(O)O (centres undefined) + CC(C)C[C@H](NC(=O)[C@H](CCc1ccccc1)NC(=O)CN1CCOCC1)C(=O)N[C@@H](Cc1ccccc1)C(=O)N[C@@H](CC(C)C)C(=O)[C@@]1(C)CO1 [Carfilzomib]
- cell viability of combination (HCI01 [1]): 42.4
- cell viability of combination (UCD52 [2]): 20.1
- cell viability of combination (WHIM30): 8.71

Compound: COc1ccccc1OCCNCC(O)COc1cccc2[nH]c3ccccc3c12 (centres undefined) [Carvedilol] + CC(C)C[C@H](NC(=O)[C@H](CCc1ccccc1)NC(=O)CN1CCOCC1)C(=O)N[C@@H](Cc1ccccc1)C(=O)N[C@@H](CC(C)C)C(=O)[C@@]1(C)CO1 [Carfilzomib]
- cell viability of combination (HCI01 [1]): 76.8
- cell viability of combination (UCD52 [2]): 61.4
- cell viability of combination (WHIM30): 20.7

Compound: C=C1C(=CC=C2CCCC3(C)C2CCC3C(C)C=CC(C)C(C)C)CC(O)CC1O (centres undefined) [Doxercalciferol] + CC(C)C[C@H](NC(=O)[C@H](CCc1ccccc1)NC(=O)CN1CCOCC1)C(=O)N[C@@H](Cc1ccccc1)C(=O)N[C@@H](CC(C)C)C(=O)[C@@]1(C)CO1 [Carfilzomib]
- cell viability of combination (HCI01 [1]): 67
- cell viability of combination (UCD52 [2]): 44
- cell viability of combination (WHIM30): 17

Compound: CCc1cnn2c(NCc3ccc[n+]([O-])c3)cc(N3CCCCC3CCO)nc12 (centres undefined) + CN(C)C/C=C/C(=O)Nc1cc2c(Nc3ccc(F)c(Cl)c3)ncnc2cc1O[C@H]1CCOC1 [Afatinib]
- cell viability of combination (HCI01 [3]): 25.6
- cell viability of combination (UCD52 [4]): 21.4
- cell viability of combination (WHIM2): 16.4

Compound: CO[C@H]1/C=C/O[C@@]2(C)Oc3c(C)c(O)c4c(O)c(c(/C=N/N5CCN(C6CCCC6)CC5)c(O)c4c3C2=O)NC(=O)/C(C)=C\C=C\[C@H](C)[C@H](O)[C@@H](C)[C@@H](O)[C@@H](C)[C@H](OC(C)=O)[C@@H]1C [Rifapentine] + CC(C)C[C@H](NC(=O)[C@H](CCc1ccccc1)NC(=O)CN1CCOCC1)C(=O)N[C@@H](Cc1ccccc1)C(=O)N[C@@H](CC(C)C)C(=O)[C@@]1(C)CO1 [Carfilzomib]
- cell viability of combination (HCI01 [1]): 78.8
- cell viability of combination (UCD52 [2]): 58.6
- cell viability of combination (WHIM30): 21.9

Compound: COc1cc2c(Nc3ccc(Br)cc3F)ncnc2cc1OCC1CCN(C)CC1 [Vandetanib (ZD6474)] + CC(C)C[C@H](NC(=O)[C@H](CCc1ccccc1)NC(=O)CN1CCOCC1)C(=O)N[C@@H](Cc1ccccc1)C(=O)N[C@@H](CC(C)C)C(=O)[C@@]1(C)CO1 [Carfilzomib]
- cell viability of combination (HCI01 [1]): 64.1
- cell viability of combination (UCD52 [2]): 39.4
- cell viability of combination (WHIM30): 15.1

Compound: COc1ccc(CN2CCN(C(c3ccc(F)cc3)c3ccc(F)cc3)CC2)c(OC)c1OC.Cl.Cl [Lomerizine HCl] + CC(C)C[C@H](NC(=O)[C@H](CCc1ccccc1)NC(=O)CN1CCOCC1)C(=O)N[C@@H](Cc1ccccc1)C(=O)N[C@@H](CC(C)C)C(=O)[C@@]1(C)CO1 [Carfilzomib]
- cell viability of combination (HCI01 [1]): 91.1
- cell viability of combination (UCD52 [2]): 57.7
- cell viability of combination (WHIM30): 15.6

Compound: O=C(NC1CCN(CCCCC2(C(=O)NCC(F)(F)F)c3ccccc3-c3ccccc32)CC1)c1ccccc1-c1ccc(C(F)(F)F)cc1 [Lomitapide] + CC(C)C[C@H](NC(=O)[C@H](CCc1ccccc1)NC(=O)CN1CCOCC1)C(=O)N[C@@H](Cc1ccccc1)C(=O)N[C@@H](CC(C)C)C(=O)[C@@]1(C)CO1 [Carfilzomib]
- cell viability of combination (HCI01 [1]): 84.9
- cell viability of combination (UCD52 [2]): 38.9
- cell viability of combination (WHIM30): 9.93

Compound: Cl.Clc1ccccc1CN1CCc2sccc2C1 [Ticlopidine HCl] + CN(C)C/C=C/C(=O)Nc1cc2c(Nc3ccc(F)c(Cl)c3)ncnc2cc1O[C@H]1CCOC1 [Afatinib]
- cell viability of combination (HCI01 [3]): 57.8
- cell viability of combination (WHIM2): 47.9

Compound: CO[C@H]1/C=C/O[C@@]2(C)Oc3c(C)c(O)c4c(O)c(c(/C=N/N5CCN(C6CCCC6)CC5)c(O)c4c3C2=O)NC(=O)/C(C)=C\C=C\[C@H](C)[C@H](O)[C@@H](C)[C@@H](O)[C@@H](C)[C@H](OC(C)=O)[C@@H]1C [Rifapentine] + CN(C)C/C=C/C(=O)Nc1cc2c(Nc3ccc(F)c(Cl)c3)ncnc2cc1O[C@H]1CCOC1 [Afatinib]
- cell viability of combination (HCI01 [3]): 56.2
- cell viability of combination (WHIM2): 46.2

Compound: CC(O)C(=O)O.CC(O)C(=O)O.CN1CCN(c2ccc3c(c2)NC(=C2C(=O)N=c4cccc(F)c4=C2N)N3)CC1 [Dovitinib Dilactic acid] + CN(C)C/C=C/C(=O)Nc1cc2c(Nc3ccc(F)c(Cl)c3)ncnc2cc1O[C@H]1CCOC1 [Afatinib]
- cell viability of combination (HCI01 [3]): 42.3
- cell viability of combination (WHIM2): 30.4

Compound: Cl.Nc1ccn(C2OC(CO)C(O)C2O)c(=O)n1 (centres undefined) [Cytarabine hydrochloride] + CN(C)C/C=C/C(=O)Nc1cc2c(Nc3ccc(F)c(Cl)c3)ncnc2cc1O[C@H]1CCOC1 [Afatinib]
- cell viability of combination (HCI01 [3]): 46.6
- cell viability of combination (WHIM2): 40.3

Compound: CCOc1nc2cccc(C(=O)OC(C)OC(=O)OC3CCCCC3)c2n1Cc1ccc(-c2ccccc2-c2nn[nH]n2)cc1 (centres undefined) [Candesartan Cilexetil] + CN(C)C/C=C/C(=O)Nc1cc2c(Nc3ccc(F)c(Cl)c3)ncnc2cc1O[C@H]1CCOC1 [Afatinib]
- cell viability of combination (HCI01 [3]): 55.5
- cell viability of combination (WHIM2): 50.8

Compound: Cl.O.O=C1Cc2cc(CCN3CCN(c4nsc5ccccc45)CC3)c(Cl)cc2N1 [Ziprasidone hydrochloride monohydrate] + CN(C)C/C=C/C(=O)Nc1cc2c(Nc3ccc(F)c(Cl)c3)ncnc2cc1O[C@H]1CCOC1 [Afatinib]
- cell viability of combination (HCI01 [3]): 46.7
- cell viability of combination (WHIM2): 45.2

Compound: COc1cccc2c1C(=O)c1c(O)c3c(c(O)c1C2=O)CC(O)(C(=O)CO)CC3OC1CC(N)C(O)C(C)O1.Cl (centres undefined) [Epirubicin HCl] + CN(C)C/C=C/C(=O)Nc1cc2c(Nc3ccc(F)c(Cl)c3)ncnc2cc1O[C@H]1CCOC1 [Afatinib]
- cell viability of combination (HCI01 [3]): 58
- cell viability of combination (WHIM2): 10.2
